Test results reported in the supplement of paper PMC6555819.

Assays:
Experiment in all cases: PBM binding z-score (relative to random genomic background probes); higher = stronger binding; sequences stand for … in GC…GCGATTGACAGCGTAGAATGAAGG
[1] = test system: RARb homodimer (NR concentration 270 nM)
Procedure, shortened: (§1)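 Binding z-scores take random background probes as their reference. They come from custom Agilent 4×180K protein-binding microarrays incubated 1 h with ligand-free nuclear receptor dimers, with antibodies against each partner (one per run) detecting binding. Scanned fluorescence was regression-normalized.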

[2] = test system: RARg:RXRa (NR concentration 270 nM, RXRa partner concentration 90 nM)
Procedure, shortened: as §1

[3] = test system: RARg homodimer (NR concentration 270 nM)
Procedure, shortened: as §1

[4] = test system: RXRa DBDmut IVT, anti-RXR (DBD mutation: RXRa K156A/R161A, NR concentration 90 nM)
Procedure, shortened: as §1

[5] = test system: RXRa homodimer (NR concentration 180 nM)
Procedure, shortened: as §1

[6] = test system: THRa:RXRa (NR concentration 90 nM, RXRa partner concentration 90 nM)
Procedure, shortened: as §1

[7] = test system: THRa homodimer (NR concentration 90 nM)
Procedure, shortened: as §1

[8] = test system: VDR homodimer (NR concentration 270 nM)
Procedure, shortened: as §1

Sequence | PBM binding z-score [1] | PBM binding z-score [2] | PBM binding z-score [3] | PBM binding z-score [4] | PBM binding z-score [5] | PBM binding z-score [6] | PBM binding z-score [7] | PBM binding z-score [8]
TTACCAAGGTGAGCTTAGGTCGTTGATCCAACTC | 1.27 | 0.36 | 0.732 | -0.17 | 0.352 | 3.88 | 0.952 | -0.0607
ACTAGCAGGCCAAGTTGGGGTCACTCAAACAAAG | 3.81 | 4.97 | 3.25 | 0.825 | 5.2 | 4.16 | 2.89 | 3.34
GATACAGGGTCACCTAGAGGCCAGAGTATGGAAA | 3.89 | 7.38 | 5.66 | 2.02 | 6.04 | 3.91 | 1.32 | 1.97
ACTTACGGGTCAACGAGGTTGTAGCACGCGTATA | 3.03 | 5.34 | 4.57 | 2.44 | 5.59 | 3.38 | 0.417 | 2.86
GCTACAGGGTCAAGGCCAGAGTACGCGTATTGAT | 3.58 | 5.38 | 5.17 | 3 | 5.92 | 3.42 | 1.38 | 2.4
ATATGTCGGTTAAGGGTCATTCAGGTTGGTTCGC | 3.68 | 4.69 | 3.43 | 2.21 | 4.55 | 3.42 | 1.7 | 4.47
CCTAGCAGGCCAGGGTAACTCAAGCATTTCGCTT | -0.537 | -0.456 | -0.357 | -0.541 | -0.455 | -0.054 | -0.445 | -0.329
CCTATTAGTTGACCAGAAGGGCAACCGAAGCTCG | 1.88 | 1.45 | 0.985 | 0.633 | 0.786 | 0.606 | 0.383 | 0.595
ATCTCTAGGTTACAAGTTCAGTGAAAGAGAGGAC | 2.77 | 2.81 | 2.37 | 1.65 | 1.76 | 2.02 | 1.48 | 2.9
CCTACTGGGCCACGAAAGGTCATTGATTCAGTGA | 4.53 | 4.73 | 4.37 | 0.61 | 5.18 | 3.67 | 0.798 | 2.59
TCTCGGAGGACACGAAGGTCAGAGTTTTCCAGAG | 3.77 | 3.25 | 3.92 | 0.753 | 2.03 | 2.83 | 1.19 | 1.93
GCTGCTAGGTCAACTGATGGTCGGCTAAAGCTCG | 3.67 | 4.74 | 5.56 | 1.82 | 2.91 | 3.09 | 0.97 | 0.148
TCTTGTAGATCAAAGATTAAGAAAGCCGAAGCCT | -1.12 | 0.0193 | -0.33 | 0.517 | 0.241 | -0.201 | -0.962 | -0.417
TCGAGTAGGTTACCAATGGGGCATTGAGCTTTCT | 0.567 | 1.1 | 0.221 | 0.408 | 0.672 | 0.145 | -0.895 | -0.64
ACTAGCAGGCCAAGTTTGGGTCACTCATACAAAG | 2.32 | 2.26 | 1.53 | -0.0603 | 0.947 | 2.47 | 1.27 | 0.331
TTACCAAGGTGAAGGTCGCTGATCCCTCTGTAGA | 2.03 | 1.72 | 1.7 | -0.269 | 1.85 | 2.41 | 0.612 | -0.248
TCATATATGTAATACAGGTGAAAGTCGGCATCTA | 0.413 | 0.595 | 0.586 | 1.59 | 1.13 | 0.578 | 0.0633 | 0.192
TGTCAAAGTTCAAAGGTAACGTAGGTATCCACAC | 4.01 | 6.19 | 6.01 | 4.14 | 7.19 | 3.05 | -0.392 | 3.97
TCTTGTAGATCAGCAGGTTAAAAAAGCTGGCCAA | 0.0977 | -0.388 | -0.402 | 0.516 | 0.184 | 0.165 | -0.53 | -0.268
GCATATAGGTAAAACAAGGTGAAAGTCCGATTGT | 0.61 | 0.353 | 0.33 | 0.273 | 0.55 | 4.2 | 0.967 | 0.035
CCTCGGAGGACAGAAGGTCCGAGCTGTCCGCTTT | -0.0245 | -0.392 | -0.0646 | 0.0399 | -1.02 | -0.359 | -0.311 | 0.0219
CTACCAAGGTGAACAAGGACGTTGATTACTATTC | 0.951 | 0.848 | 1.13 | 0.601 | 0.715 | 2.43 | 1.36 | 0.537
GCTTGTGGATCAAGGTTAAGAAAGACTAAGCTAA | 0.362 | 0.34 | 0.12 | 0.0412 | 0.848 | 1.27 | -0.23 | 0.00536
CGAATTAGGTCAGAACAGGACAGTGAAGGATGAT | 2.36 | 2.65 | 3.43 | 0.886 | 1.29 | 3.86 | 1.01 | 0.142
GCTAGCAGGCCATATGGGTCACTCAATGACGGGC | 1.78 | 1.54 | 1.39 | -0.402 | 1.43 | 1 | -0.658 | -0.276
CTCGAAAGGCCGTGCTCAGGTGAGTATACCAAAC | 0.384 | 0.136 | 0.46 | 0.0515 | -0.297 | 1.61 | 0.381 | -0.249
TCATATAGGTAAATACTAGGTGAAAGTCCGATCT | 0.493 | 0.573 | 0.709 | 1.89 | 1 | 1.49 | 0.718 | 0.521
CCTACTGGGGCATTCAGAGGTCATTGATCATATG | 4.07 | 5.17 | 3.71 | 0.683 | 3.72 | 3.43 | 1.19 | 3.38
